From PubChem
PLK1 PBD block: blocks phosphopeptide binding to human PLK1 polo-box domain; P53350; Plk1 PBD binding of FITC phosphopeptide, fluorescence polarization; Potency, µM, actives largely listed as inhibitors; hit rate 2.8% among 360,000; AID 720504; note: series mostly up to about 57 µM; nearly all actives have a fitted effect of over 65% in size
BAZ2B block: BAZ2B (human) inhibition; AlphaScreen BAZ2B-H3K14Ac peptide displacement; Potency, µM (doses to about 114 µM), actives largely listed as inhibitors; hit rate 4.4% among 360,000; note: nearly all actives have a fitted effect of over 60% in size
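Inhibition is scored as reduced AlphaScreen emission. The BAZ2B/b-H3(5-23)K14Ac complex (50 nM each) in PBS pH 7.4, 0.01% Tween-20 meets compound (up to 110 uM) for 30 min at RT before bead addition.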
HP1b binding inh: inhibitors of HP1-beta chromodomain binding to methylated histone tails; P83916; hit rate 0.56% among 390,000; Potency, µM (doses to about 114 µM), actives largely listed as inhibitors; AlphaScreen HP1-beta / biotin-H3K9me3 peptide binding; AID 540317; note: nearly all actives have a fitted effect of over 70% in size
Target sequence (P83916 whole entry, looked up): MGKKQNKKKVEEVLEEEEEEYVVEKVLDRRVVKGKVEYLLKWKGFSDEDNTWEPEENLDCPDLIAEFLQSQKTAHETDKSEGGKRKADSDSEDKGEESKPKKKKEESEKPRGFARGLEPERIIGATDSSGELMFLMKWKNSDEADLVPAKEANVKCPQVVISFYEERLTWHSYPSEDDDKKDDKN
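Compound inhibition of the preformed complex between 50 nM HP1-beta and 50 nM biotinylated H3K9me3 peptide was read by AlphaScreen. Buffer was PBS pH 7.4 with 0.01% Tween-20. Incubations ran 30 min at room temperature, with 10 ug/mL donor/acceptor beads.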
JMJD2A Tudor: blocks the human JMJD2A Tudor domain; AlphaScreen JMJD2A-Tudor / H3K4me3 peptide binding; Potency, µM (top dose mostly 114 µM), hits mostly inhibitors; AID 504339; hit rate 4.4% among 390,000; O75164; note: nearly all actives have a fitted effect of over 50% in size
G9a block: blocks human histone lysine methyltransferase G9a | hit rate 8.8% among 350,000 | Potency, µM (highest dose often 102 µM), hits mostly inhibitors | G9a H3K9 monomethylation, AlphaScreen, 2 h | Q96KQ7; note: nearly all actives have a fitted effect of over 75% in size
Target sequence (Q96KQ7 913-1193 limits assumed): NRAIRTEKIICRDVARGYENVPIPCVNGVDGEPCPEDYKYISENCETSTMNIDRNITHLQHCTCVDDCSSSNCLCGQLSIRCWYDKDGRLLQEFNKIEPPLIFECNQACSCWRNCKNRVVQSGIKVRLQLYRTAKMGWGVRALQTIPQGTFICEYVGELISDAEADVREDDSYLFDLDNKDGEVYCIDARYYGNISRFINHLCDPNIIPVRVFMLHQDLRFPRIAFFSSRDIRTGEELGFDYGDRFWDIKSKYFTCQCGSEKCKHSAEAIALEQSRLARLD
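Step 1: enzyme (final 20 nM) with compound, 15 min RT. Step 2: substrate peptide 500 nM and SAM 20 uM, 2 h RT. Step 3: anti-H3K9me1 antibody and AlphaScreen beads, 10 min, then plate read.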
Sfp PPTase inh: inhibitors of Bacillus subtilis Sfp phosphopantetheinyl transferase; Q9F4F7; Biochemical Sfp PPTase activity, qHTS; Potency, µM, actives largely listed as inhibitors; hit rate 3.5% among 310,000;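 note: the enzyme is Sfp with the accession as filed and its product quenches rhodamine fluorescence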
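After 15 min at room temperature with compound, 15 nM Sfp received 5 uM rhodamine-CoA plus 12.5 uM BHQ-2-ybbR (50 mM Hepes pH 7.6, 10 mM MgCl2). Rate came from the fluorescence difference over 30 min, ex 525/em 598 nm.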
Each line names hits and unclear results; the compound was inactive in the other large screens. A selection: hits, their analogues and other compounds. The true share with any hit is near 12%. Calls come from the whole dose curve; as a rule, active = well fitted curve in the direction sought with a large enough effect; inconclusive = small, poorly fitted or top-dose-only effect, or another doubt; inactive = no such curve, though single readings can be large; an effect the other way counts as inactive or inconclusive.

Clc1ccc(-n2cccc2/C=N/n2cnnc2)cc1	none
Cc1ccc(S(=O)(=O)N2CCN(C(=O)c3ccc(N4CCCC4)c([N+](=O)[O-])c3)CC2)cc1	BAZ2B block inconclusive, JMJD2A Tudor inconclusive
CCOc1ccccc1CN(CCc1ccc2c(c1)OCO2)Cc1cc(OC)c(OC)cc1OC	BAZ2B block 45µM, HP1b binding inh inconclusive, JMJD2A Tudor 5.6µM, G9a block 0.71µM (no result: PLK1 PBD block, Sfp PPTase inh)
CCCNC(=O)N(C)C[C@@H]1Oc2ncc(Br)cc2C(=O)N([C@H](C)CO)C[C@@H]1C	none (no result: BAZ2B block, HP1b binding inh, JMJD2A Tudor, G9a block, Sfp PPTase inh)
CCC(=O)N1c2ccccc2NC2=C(C(=O)CC(c3ccco3)C2)C1c1ccco1 (stereo not given)	none
Cc1cccc(CSc2nnc3c(n2)[nH]c2ccccc23)c1	none
O=C(/C=C/c1ccc(Br)cc1)c1ccc(NC2=NCCCS2)cc1	BAZ2B block inconclusive, JMJD2A Tudor inconclusive, G9a block inconclusive, Sfp PPTase inh 40µM
CCCn1c(N)c(N(CCOC)C(=O)c2ccc(N(C)S(=O)(=O)c3ccc(C)cc3)cc2)c(=O)[nH]c1=O	BAZ2B block inconclusive, G9a block 1µM (no result: Sfp PPTase inh)
CC1(C)CC(=O)C(N=Nc2cccnc2)=C(O)C1	JMJD2A Tudor 35µM, G9a block inconclusive
COc1cccc(NC2=NCC(=O)N2Cc2cccs2)c1	G9a block 50µM
O=S(=O)(Nc1ccc(N2CCCCC2)cc1)c1cccs1	BAZ2B block inconclusive, JMJD2A Tudor inconclusive, G9a block 35µM
COc1ccccc1NC(=O)CSc1ccc(-c2ccc(-n3ccnc3)cc2)nn1	none (no result: Sfp PPTase inh)
COc1ccc(-c2nc(-c3ccccc3)c(-c3cc([N+](=O)[O-])ccc3C)[nH]2)cc1O	BAZ2B block 39.8µM, HP1b binding inh inconclusive, JMJD2A Tudor 44.7µM, G9a block 50.1µM
COc1cccc(/C=N/Nc2snc(SC)c2C#N)c1	PLK1 PBD block inconclusive, G9a block inconclusive, Sfp PPTase inh 56µM
CSc1ccc(CN2CCN(C(=O)c3ccc([N+](=O)[O-])cc3)CC2)cc1	BAZ2B block 50µM, HP1b binding inh inconclusive, JMJD2A Tudor 22µM (no result: G9a block)
N#C/C(=N\Nc1ccc([N+](=O)[O-])cc1)C(=N)N1CCOCC1	none (no result: G9a block)
O=C(NC1=C(NC2CCS(=O)(=O)C2)C(=O)c2ccccc2C1=O)c1ccccc1 (stereo not given)	BAZ2B block inconclusive, JMJD2A Tudor inconclusive, G9a block 3.5µM, Sfp PPTase inh 35µM
O=C(CSc1n[nH]c(-c2ccccn2)n1)Nc1cccc(Cl)c1	BAZ2B block 5µM, JMJD2A Tudor 6.3µM, G9a block inconclusive
CCOC(=O)c1cccc(-n2nnc3c(sc4nc(C)c(Br)c(C)c43)c2=O)c1	JMJD2A Tudor inconclusive (no result: PLK1 PBD block, Sfp PPTase inh)
Cc1cc(C)n(-c2ccc(C(C)C)cc2)c(=O)c1C#N	G9a block inconclusive
COc1ccccc1NS(=O)(=O)c1cc(NC(=O)c2ccc(NC(C)=O)cc2)ccc1N1CCOCC1	PLK1 PBD block 26.7µM, HP1b binding inh inconclusive, JMJD2A Tudor inconclusive (no result: BAZ2B block, G9a block, Sfp PPTase inh)
COc1ccc(C(=O)NCc2cc(C)nc3ccccc23)cc1	PLK1 PBD block inconclusive
Cc1cc(N2CCOCC2)ccc1/C=C\[N+](=O)[O-]	PLK1 PBD block 13µM, BAZ2B block inconclusive, G9a block 6.3µM, Sfp PPTase inh inconclusive
CCNC(=O)COC(=O)c1cc(-c2ccc(OC)cc2)nc2ccccc12	none
COc1ccc(NC(=O)N2CCCC3(CCN(C(=O)c4cccc(F)c4)CC3)C2)cc1	none (no result: PLK1 PBD block, BAZ2B block, HP1b binding inh, JMJD2A Tudor)
N/C(=N\NC(=O)c1cccs1)c1cc2cc(Cl)ccc2oc1=O	PLK1 PBD block 23.8µM, JMJD2A Tudor inconclusive
NS(=O)(=O)c1ccc(N=Nc2ccc(O)c3ncccc23)cc1	BAZ2B block 3.5µM, HP1b binding inh inconclusive, JMJD2A Tudor 20µM, G9a block 50µM
O=C(Nc1ccc(Br)cc1F)c1cc(S(=O)(=O)NC2CCCCC2)ccc1F	G9a block inconclusive (no result: PLK1 PBD block, Sfp PPTase inh)
CC1(C)C2CCC1(C)C(OC(=O)CNc1ccccc1)C2 (stereo not given)	PLK1 PBD block 19µM
COc1cccc(NC(=O)Cn2cc(C(=O)c3ccco3)c3ccccc32)c1	none (no result: PLK1 PBD block, Sfp PPTase inh)
COc1cc(CCc2ccccc2)c(C(=O)O)c(O)c1CC=C(C)C	PLK1 PBD block 27µM (no result: BAZ2B block, G9a block, Sfp PPTase inh)
Cc1nnc(NCCc2ccccc2)[nH]c1=O	none
CCCc1nc2nc(C)c(NS(=O)(=O)c3ccc4c(c3)CCCC4)c(=O)n2[nH]1	none
COc1ccccc1NC(=O)CCCN1C(=O)C2CC=CCC2C1=O (stereo not given)	none
O=C(Cn1ncc2c3ccccc3n(Cc3ccc(Cl)cc3)c2c1=O)NCc1cccs1	none (no result: PLK1 PBD block, Sfp PPTase inh)
O=C(CCc1c[nH]c2ccccc12)NCc1ccc2c(c1)OCO2	BAZ2B block inconclusive, G9a block 56µM
CNC(=O)C1(CC(C)C)C=CCN1C(C)=O (stereo not given)	none
Cn1nc([N+](=O)[O-])nc1Sc1cccc2cccnc12	PLK1 PBD block 17µM, Sfp PPTase inh inconclusive
O=C(OCC(=O)N1CCN(C(=O)c2ccco2)CC1)c1cc(-c2ccccc2)nc2ccccc12	BAZ2B block inconclusive, JMJD2A Tudor inconclusive, G9a block inconclusive
COc1ccc(OC)c(NC(=O)C2C3CCC(C3=C(C)C)C2C(=O)O)c1 (stereo not given)	JMJD2A Tudor inconclusive, G9a block 8.91µM, Sfp PPTase inh 39.8µM
O=C(CC1C[C@H](C(=O)N2CCCCC2)[C@@]2(CCc3ccccc3)c3[nH]c4ccccc4c3CCN2C1=O)NCCc1ccccn1 (stereo not given in full)	JMJD2A Tudor inconclusive (no result: BAZ2B block, G9a block, Sfp PPTase inh)
C#CCOCCOCCOCCNc1nc(N2CCOCC2)nc(N2CCN(C(=O)[C@H](Cc3cc4ccccc4[nH]3)n3cc([C@@H](N)Cc4ccc(O)cc4)nn3)CC2)n1	PLK1 PBD block 27µM, BAZ2B block inconclusive, JMJD2A Tudor inconclusive, G9a block inconclusive
Cc1ccc(CN(C(=O)COc2ccc(C)c(C)c2)C2CCS(=O)(=O)C2)o1 (stereo not given)	PLK1 PBD block 27µM, JMJD2A Tudor inconclusive
CC1Cc2cc(/C(O)=C3/C(=O)C(=O)N(CCN4CCOCC4)C3c3cccc(Cl)c3)ccc2O1 (stereo not given)	none
CCC(=O)NCCCNc1nc2c(C)cccc2cc1C#N	G9a block 35µM, Sfp PPTase inh inconclusive
CN(C)CCN(C(=O)c1ccc(S(=O)(=O)N(C)CC2CCCO2)cc1)c1nc2cc3c(cc2s1)OCO3 (stereo not given)	JMJD2A Tudor inconclusive, G9a block inconclusive
COCCn1c(SCc2nc3sc(C(=O)OC)c(C)c3c(=O)[nH]2)nc2ccccc21	G9a block inconclusive
Cc1ccc(NC(=O)CSc2nnc(COc3ccc(Cl)cc3)o2)cc1	none (no result: PLK1 PBD block, Sfp PPTase inh)
CCOC(=O)c1[nH]cnc1C(=O)Nc1ccc(Cl)cc1	none
Nc1cccc(-n2nnnc2CN2CCOCC2)c1	PLK1 PBD block 11µM, JMJD2A Tudor inconclusive
CSc1ccc(OC2CCCCC2NS(=O)(=O)c2ccccc2)cc1 (stereo not given)	PLK1 PBD block 24µM, JMJD2A Tudor inconclusive
